From PubChem BioAssay (NCATS)
Unmarked numbers belong to inactive results. Results filed as inconclusive are left out. Active and inactive are the calls of the source. Unless noted, the call rests on the fitted dose curve; in most records, active means well fitted curve in either direction with a large enough effect (not every such curve was filed as active); inconclusive means small, poorly fitted or top-dose-only effect, or another doubt; inactive means flat fitted curve, though single readings scatter.

How the values were obtained:
[1] = biological target: Lysosomal acid glucosylceramidase (Homo sapiens) (UniProt P04062); assay: Glucocerebrosidase-p2 (AID 348; in the data active means potency below about 10 µM; further: potency means the concentration at half of the fitted maximal effect); conditions: purified GBA, blue fluorogenic substrate, 40 min
Chain of Lysosomal acid glucosylceramidase (Homo sapiens) (P04062 whole entry, looked up): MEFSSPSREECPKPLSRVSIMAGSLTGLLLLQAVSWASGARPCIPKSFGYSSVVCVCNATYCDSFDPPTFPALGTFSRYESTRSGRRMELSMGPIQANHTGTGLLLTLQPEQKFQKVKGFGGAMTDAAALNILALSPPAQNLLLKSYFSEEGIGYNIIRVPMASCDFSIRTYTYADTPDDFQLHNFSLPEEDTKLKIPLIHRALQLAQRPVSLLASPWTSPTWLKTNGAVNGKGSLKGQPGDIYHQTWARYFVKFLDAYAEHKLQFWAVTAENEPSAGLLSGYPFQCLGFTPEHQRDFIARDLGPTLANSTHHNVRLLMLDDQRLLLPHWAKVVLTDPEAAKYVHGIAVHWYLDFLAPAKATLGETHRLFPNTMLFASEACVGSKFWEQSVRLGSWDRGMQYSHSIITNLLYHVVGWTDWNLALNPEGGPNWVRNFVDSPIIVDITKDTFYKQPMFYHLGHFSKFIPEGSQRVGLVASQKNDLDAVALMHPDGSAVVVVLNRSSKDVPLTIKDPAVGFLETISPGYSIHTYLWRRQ
Summary of the method: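 Normal human glucocerebrosidase (0.2 nM) with blue fluorogenic substrate (80 uM final) in citrate/phosphate pH 5.9 with 10mM sodium taurocholate, 0.01% tween-20; 40 min RT, NaOH/glycine stop; fluorescence Ex 365/Em 440; AC50 from a titration from 0.6 nM upwards.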

[2] = AP1 Signaling Pathway (AID 357); conditions: ME-180 AP-1-bla reporter, EGF-induced, beta-lactamase ratio, 5 h; at 7.69 µM (top of the series) unless noted;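 further: ME-180 reporter cells stimulated with EGF at its EC50 level; on the % scale 0 is the no-effect control and ±100 the full control effect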
Summary of the method: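 Titration-series screen for positive or negative modulators of EC50 EGF-induced signaling in ME-180 cells carrying an AP-1-driven beta-lactamase reporter. After 5 hours at 37 degrees Celsius, CCF4 460nm/530nm emission ratio gave %Activity; AC50 values derived.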

[3] = biological target: Cytochrome P450 1A2 (Homo sapiens) (UniProt P05177); assay: p450-cyp1a2 (AID 410; calls by dose curve; further: potency means the concentration at half of the fitted maximal effect;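 on activity change, negative = inhibition: -100% = full effect of reference inhibitor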); conditions: recombinant CYP1A2, luciferin-ME demethylation, luminescence; series mostly up to 11.4 µM
Chain of Cytochrome P450 1A2 (Homo sapiens) (P05177 whole entry, looked up): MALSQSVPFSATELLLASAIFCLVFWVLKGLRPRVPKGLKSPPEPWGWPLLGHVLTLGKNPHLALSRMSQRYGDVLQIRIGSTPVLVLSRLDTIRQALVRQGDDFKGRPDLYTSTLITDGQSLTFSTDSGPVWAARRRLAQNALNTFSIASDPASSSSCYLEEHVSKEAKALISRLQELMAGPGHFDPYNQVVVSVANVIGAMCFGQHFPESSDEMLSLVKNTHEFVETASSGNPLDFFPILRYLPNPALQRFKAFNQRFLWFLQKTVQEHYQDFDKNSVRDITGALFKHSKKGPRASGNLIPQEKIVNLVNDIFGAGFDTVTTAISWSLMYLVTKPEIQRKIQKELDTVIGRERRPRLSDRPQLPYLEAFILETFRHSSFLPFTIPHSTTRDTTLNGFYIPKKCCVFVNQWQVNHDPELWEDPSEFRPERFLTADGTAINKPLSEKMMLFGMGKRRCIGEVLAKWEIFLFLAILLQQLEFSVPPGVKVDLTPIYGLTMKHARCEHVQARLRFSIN
Summary of the method: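 Luminescent demethylation readout: Luciferin-ME (100uM, equal to Km) turned over by 20nM CYP1A2 for 60 min at room temperature after NADPH regeneration addition, following 10 min compound preincubation. Normalization used 57 uM furafylline as full inhibition.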

[4] = NFAT Signaling Pathway (AID 444); conditions: Jurkat NFAT-bla M1, carbachol, beta-lactamase ratio, 5 h; at 7.69 µM (top of the series) unless noted;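 further: carbachol stimulus at about its EC50 of 1 µM final; on the % scale 0 is the no-effect control and ±100 the full control effect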
Summary of the method: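 Read-out: CCF4 FRET ratio (460 nm/530 nm) after 1 h RT dye loading, used for %activity and AC50 from titration series. Cells: Jurkat NFAT-β-lactamase/M1 line, treated with compound plus 1 uM carbachol for 5 h, 37 °C.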

[5] = Stat Signaling Pathway (AID 446); conditions: ME-180 (cervical carcinoma) SIE beta-lactamase reporter, IL-6 stimulated, 5 h; at 7.69 µM (top of the series) unless noted;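 further: ME-180 cervical cancer cells given 40 pM IL-6 alongside compound; SIE-controlled beta-lactamase reporter measured as 460/530 nm FRET emission ratio; on the % scale 0 is the no-effect control and ±100 the full control effect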
Summary of the method: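 Emission at 460 and 530 nm (excitation 405 nm) reports SIE-controlled beta-lactamase in ME-180 cells. Cells received compound with 40 pM IL-6 for 5 hrs at 37 C; data scaled between 300 pM IL-6 and 125 nM JAK-inhibitor controls.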

[6] = biological target: Glucocorticoid receptor (Homo sapiens) (UniProt P04150); assay: GR-GFP Redistribution (AID 450;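 active means compounds whose dose series gives a full or clear partial fitted curve of increased nuclear translocation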; further: potency means the concentration at half of the fitted maximal effect); conditions: U2OS GR-GFP nuclear translocation, laser cytometry, 2 h
Chain of Glucocorticoid receptor (Homo sapiens) (P04150 whole entry, looked up, the tested form may be a part): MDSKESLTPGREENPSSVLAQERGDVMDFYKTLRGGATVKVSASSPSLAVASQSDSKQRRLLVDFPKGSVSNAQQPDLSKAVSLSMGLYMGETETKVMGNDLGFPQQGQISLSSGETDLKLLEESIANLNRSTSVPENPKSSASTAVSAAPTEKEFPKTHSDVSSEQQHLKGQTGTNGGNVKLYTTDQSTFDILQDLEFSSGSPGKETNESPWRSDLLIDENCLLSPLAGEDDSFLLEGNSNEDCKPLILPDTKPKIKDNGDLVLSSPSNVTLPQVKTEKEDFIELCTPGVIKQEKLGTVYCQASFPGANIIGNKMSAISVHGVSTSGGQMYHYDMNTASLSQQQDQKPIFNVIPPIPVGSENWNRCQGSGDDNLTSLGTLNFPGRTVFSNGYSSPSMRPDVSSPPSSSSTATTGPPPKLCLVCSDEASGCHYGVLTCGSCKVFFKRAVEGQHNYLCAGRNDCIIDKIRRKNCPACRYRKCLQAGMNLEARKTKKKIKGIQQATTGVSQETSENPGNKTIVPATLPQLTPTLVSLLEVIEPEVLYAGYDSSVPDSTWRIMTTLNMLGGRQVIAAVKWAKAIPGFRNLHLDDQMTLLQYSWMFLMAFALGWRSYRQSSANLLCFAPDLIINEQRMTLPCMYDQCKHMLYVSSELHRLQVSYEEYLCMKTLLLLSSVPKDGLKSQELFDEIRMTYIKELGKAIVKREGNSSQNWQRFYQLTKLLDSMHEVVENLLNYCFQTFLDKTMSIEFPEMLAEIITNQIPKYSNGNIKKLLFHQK

[7] = biological target: Glucocorticoid receptor (Homo sapiens) (UniProt P04150); assay: GR-EFC Redistribution (AID 451; calls by dose curve; further: potency means the concentration at half of the fitted maximal effect); conditions: CHO-K1 GR-EFC translocation, beta-gal luminescence, 2 h
Summary of the method: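 Translocation of GR-ED fusion to nuclear EA restores b-gal, read by luminescence after 1 h room-temperature detection. Engineered CHO-K1 biosensor cells, 1,000/well, exposed 2 h at 37 C to titrations up to 46 uM final.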

[8] = biological target: Mitogen-activated protein kinase 10 (Mus musculus) (UniProt Q61831); assay: JNK3 AlphaScreen Assay (AID 530); conditions: JNK3 lysate, c-Jun phosphorylation; series mostly up to 11.4 µM;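 further: kinase came from lysate of stimulated human HepG2 cells; signal reports phosphorylation of biotinylated GST-cJun 1-79 at Ser73 with 10 µM ATP; on the % scale 0 is the no-effect control and ±100 the full control effect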
Summary of the method: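 qHTS titrations with 15 min compound pre-incubation before adding ATP (10 uM final). Read-out: AlphaScreen of Ser73-phosphorylated biotin-GST-cJun using HepG2 lysate JNK3 activated by IL-1β and TNFα.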

[9] = biological target: 3',5'-cyclic-AMP phosphodiesterase 4B (Homo sapiens) (UniProt Q07343); assay: qHTS Assay for Inhibitors of PDE-IV (AID 607; active means well fitted activation curve with a large enough effect in the main read-out, with a control signal flat, not every such curve was filed as active; further: % of control where 0% means no effect); conditions: HEK293 ACTOne CNG channel cells, membrane potential fluorescence; series mostly up to 22.9 µM
Chain of 3',5'-cyclic-AMP phosphodiesterase 4B (Homo sapiens) (Q07343 whole entry, looked up): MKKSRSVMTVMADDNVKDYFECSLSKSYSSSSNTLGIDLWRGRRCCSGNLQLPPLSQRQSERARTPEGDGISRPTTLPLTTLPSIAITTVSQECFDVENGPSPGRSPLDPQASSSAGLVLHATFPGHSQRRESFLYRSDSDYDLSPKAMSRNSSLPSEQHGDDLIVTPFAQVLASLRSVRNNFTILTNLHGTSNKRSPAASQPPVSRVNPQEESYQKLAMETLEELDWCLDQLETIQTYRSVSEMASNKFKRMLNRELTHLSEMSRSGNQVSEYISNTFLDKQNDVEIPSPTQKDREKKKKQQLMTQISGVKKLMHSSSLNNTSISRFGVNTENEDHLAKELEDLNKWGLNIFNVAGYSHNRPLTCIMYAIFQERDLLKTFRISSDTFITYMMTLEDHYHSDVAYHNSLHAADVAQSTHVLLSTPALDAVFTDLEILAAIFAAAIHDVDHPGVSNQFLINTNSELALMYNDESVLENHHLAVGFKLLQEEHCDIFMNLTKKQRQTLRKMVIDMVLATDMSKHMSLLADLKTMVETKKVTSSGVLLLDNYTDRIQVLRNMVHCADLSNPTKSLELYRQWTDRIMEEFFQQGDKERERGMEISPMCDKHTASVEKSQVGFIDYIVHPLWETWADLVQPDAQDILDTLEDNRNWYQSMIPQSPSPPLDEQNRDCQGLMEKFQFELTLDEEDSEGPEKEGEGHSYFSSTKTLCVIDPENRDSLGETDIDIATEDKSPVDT
Summary of the method: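 The readout is membrane depolarisation from a cAMP-sensing CNG channel, detected with a potential dye at ex 535/em 590. Cells were HEK293-derived (endogenous PDE-IV) at 1000 cells/well, titrated up to 22.9 uM final.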

SMILES	Potency [1] [µM]	activity change, negative = inhibition [2] [%]	activity change, negative = inhibition [3]	activity change, negative = inhibition [4] [%]	activity, negative = inhibition [5] [%]	Potency [6] [µM]	Potency [7] [µM]	Potency [8]	Potency [9]	Potency [3]
CSc1ncnc2c1ncn2[C@@H]1O[C@@H](CO)[C@H](O)O[C@@H]1O	> 11.4	-6.79	-5.2% [at 2.29 µM]	22.2	22.9	> 46	> 9.22	inactive	inactive	–
NCc1ccc(C(=O)O)cc1	> 11.4	3.17	-4.8% [at 2.29 µM]	6.92	-2.22	> 46	> 9.22	inactive	inactive	–
Nc1c(OCC(=O)O)ccc2cc(S(=O)(=O)O)ccc12	> 11.4	3.51	–	-3.75	-10.7	> 46	> 9.22	inactive	inactive	inactive
CC1(C)[C@@H]2CC[C@]1(C)[C@@H](OC(=O)/C=C\c1ccccc1)C2	> 11.4	5.51	-3.4% [at 2.29 µM]	-17.9	21.7	> 46	> 9.22	inactive	inactive	–
O=C(O)CSc1ncccc1[N+](=O)[O-]	> 11.4	6.57	–	2.05	1.22	> 46	> 9.22	inactive	inactive	inactive
O=C(O)CNCCc1ccccc1	> 11.4	7.75	–	-3.02	4.05	> 46	> 9.22	inactive	inactive	inactive
[N-]=[N+]=NC[C@@H]1O[C@@H](n2cnc3c(N)ncnc32)[C@@H]2O[C@@H]21	> 11.4	8.89	–	10.3	-3.75	> 46	> 9.22	inactive	inactive	inactive
COc1cc(NCCC(=O)O)c2ncccc2c1	> 11.4	2.4	–	2.69	-1.17	> 46	> 9.22	inactive	inactive	inactive
NC1=C2NC=N[C@@H]2N(C/C=C\c2ccccc2)C=N1	> 11.4	1.36	-12.4% [at 2.29 µM]	4.81	13.2	> 46	> 9.22	inactive	inactive	–
CC(C)(C[C@@]1(C)NC(=O)NC1=O)OCc1ccccc1	> 11.4	-2.92	-12.1% [at 2.29 µM]	-0.038	0.608	> 46	> 9.22	inactive	inactive	–
NCCSCCc1ccccc1	> 11.4	-3.04	–	3.22	4.42	> 46	> 9.22	inactive	inactive	5.01 µM (active)
ClC(Cl)(Cl)C(N1CCN(c2ccccc2)CC1)N1CCN(c2ccccc2)CC1	> 11.4	-0.388	-14.9% [at 2.29 µM]	-2.17	-6.12	> 46	> 9.22	inactive	inactive	–
Cc1cc(Cc2cc(C)c(N)cc2N)c(N)cc1N	> 11.4	-4.79	–	-1.81	1.49	> 46	> 9.22	inactive	inactive	2 µM (active)
CN(CC(=O)O)CC(=O)O	> 11.4	-6.97	-5.9% [at 2.29 µM]	11.1	2.4	> 46	> 9.22	inactive	inactive	–
